A short description of test [1]: qHTS of pediatric cancer cell lines to identify multiple opportunities for drug repurposing: Primary screen for BT-12 cells (AID 1347101). Note: nearly all actives have a fitted effect of over 25% in size. Note: potency is the fitted concentration of half-maximal effect. The essentials:
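Cells (500-1,000/well) rested 5 h, then received compounds for 48 h; metabolically active cells were measured by CellTiter-Glo luminescence. Final concentrations spanned up to 46 µM (MIPE, 11-point) or 0.59 nM-46 µM (NPC, 8-point) in primary screens, 11-point in follow-ups.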

The nature of test [2]: qHTS of pediatric cancer cell lines to identify multiple opportunities for drug repurposing: Primary screen for Rh18 cells (AID 1347102). Note: nearly all actives have a fitted effect of over 65% in size. Note: potency is the fitted concentration of half-maximal effect. The essentials:
(§1)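 Viability after 48 h compound treatment at 37C, 500-1,000 cells/well, read as ATP luminescence with CellTiter-Glo. Primary screens used 11-point (MIPE, 0.78 nM-46 µM) or 8-point (NPC, 0.59 nM-46 µM) final concentrations; follow-up screens used 11-point dilutions.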

Test [3] is described as follows: qHTS of pediatric cancer cell lines to identify multiple opportunities for drug repurposing: Primary screen for RD cells (AID 1347104). Note: nearly all actives have a fitted effect of over 55% in size. The essentials: (§2)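 Quantitative HTS format: each compound titrated (MIPE 11 points from 0.78 nM, NPC 8 points from 0.59 nM) onto cells plated 5 hours earlier. After 48 h at 37 degrees C, CellTiter-Glo luminescence was recorded.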

Test [4] is described as follows: qHTS of pediatric cancer cell lines to identify multiple opportunities for drug repurposing: Primary screen for MG 63 (6-TG R) cells (AID 1347105). Note: nearly all actives have a fitted effect of over 50% in size. Note: potency is the fitted concentration of half-maximal effect. The essentials: as §2
Test [5] in a line: qHTS of pediatric cancer cell lines to identify multiple opportunities for drug repurposing: Primary screen for control Hh wild type fibroblast cells (AID 1347106). Note: nearly all actives have a fitted effect of over 55% in size. Note: potency is the fitted concentration of half-maximal effect. The essentials:
as §1

Test [6] can be described thus: qHTS of pediatric cancer cell lines to identify multiple opportunities for drug repurposing: Primary screen for Rh30 cells (AID 1347107). Note: series mostly up to about 46 µM; nearly all actives have a fitted effect of over 75% in size. The essentials: as §1
Test [7] in a line: qHTS of pediatric cancer cell lines to identify multiple opportunities for drug repurposing: Primary screen for Rh41 cells (AID 1347108).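 Note: series mostly up to about 46 µM; luminescence drop marks cytotoxic hits; nearly all actives have a fitted effect of over 70% in size.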 The essentials: as §2
Test [8] in a line: qHTS of pediatric cancer cell lines to identify multiple opportunities for drug repurposing: Confirmatory screen for LAN-5 cells (AID 1347113). Note: nearly all actives have a fitted effect of over 65% in size. The essentials: as §1
Test [9] in a line: qHTS of pediatric cancer cell lines to identify multiple opportunities for drug repurposing: Confirmatory screen for DAOY cells (AID 1347114). Note: nearly all actives have a fitted effect of over 65% in size. The essentials:
(§3)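 Viability measured as metabolically active cells via CellTiter-Glo luminescence following 48 hours of compound exposure, 11-point dilutions in confirmatory testing. 500-1,000 cells/well plated 5 hours before dosing; controls were DMSO and 2.3 µM bortezomib.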

Test [10] can be described thus: qHTS of pediatric cancer cell lines to identify multiple opportunities for drug repurposing: Confirmatory screen for NB-EBc1 cells (AID 1347115). Note: nearly all actives have a fitted effect of over 45% in size. The essentials: as §1
The nature of test [11]: qHTS of pediatric cancer cell lines to identify multiple opportunities for drug repurposing: Confirmatory screen for control Hh wild type fibroblast cells (AID 1347121). Note: nearly all actives have a fitted effect of over 70% in size. The essentials: as §1
Test [12] in a line: qHTS of pediatric cancer cell lines to identify multiple opportunities for drug repurposing: Confirmatory screen for U-2 OS cells (AID 1347122). Note: nearly all actives have a fitted effect of over 65% in size. The essentials:
as §1

The nature of test [13]: qHTS of pediatric cancer cell lines to identify multiple opportunities for drug repurposing: Confirmatory screen for Rh41 cells (AID 1347123).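 Note: 48 h compound exposure; nearly all actives have a fitted effect of over 60% in size.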 The essentials: as §1
Test [14] is described as follows: qHTS of pediatric cancer cell lines to identify multiple opportunities for drug repurposing: Confirmatory screen for NB1643 cells (AID 1347109). Note: nearly all actives have a fitted effect of over 45% in size. The essentials:
as §1

A short description of test [15]: qHTS of pediatric cancer cell lines to identify multiple opportunities for drug repurposing: Confirmatory screen for SK-N-MC cells (AID 1347111).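 Note: potency is the fitted concentration of half-maximal effect; cells exposed to compound for 48 h before the readout; nearly all actives have a fitted effect of over 70% in size.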 The essentials:
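SK-N-MC cells at 500-1,000 cells/well in growth media were pre-incubated 5 h, then exposed to compounds at 11-point dilutions for 48 h at 37 degrees C, 5% CO2. Viability was read as CellTiter-Glo luminescence.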

Test [16] is described as follows: qHTS of pediatric cancer cell lines to identify multiple opportunities for drug repurposing: Confirmatory screen for BT-12 cells (AID 1347112). Note: nearly all actives have a fitted effect of over 55% in size. The essentials: as §1
The nature of test [17]: qHTS of pediatric cancer cell lines to identify multiple opportunities for drug repurposing: Confirmatory screen for SJ-GBM2 cells (AID 1347116). Note: nearly all actives have a fitted effect of over 60% in size. The essentials: as §3
The nature of test [18]: qHTS of pediatric cancer cell lines to identify multiple opportunities for drug repurposing: Confirmatory screen for RD cells (AID 1347124). The essentials: as §1
A short description of test [19]: qHTS of pediatric cancer cell lines to identify multiple opportunities for drug repurposing: Confirmatory screen for Rh30 cells (AID 1347126). Note: nearly all actives have a fitted effect of over 55% in size. The essentials: as §1

The structures appear in SMILES notation. Results filed as inconclusive are left out. The source made the active and inactive calls. Calls come from the whole dose curve; as a rule, active = well fitted curve in the direction sought with a large enough effect; inconclusive = small, poorly fitted or top-dose-only effect, or another doubt; inactive = no such curve, though single readings can be large; an effect the other way counts as inactive or inconclusive.

Turning to `CCC1(c2ccccc2)CCC(=O)NC1=O` (centres undefined), the Potency entry in test [1], in [2], in test [3], in [4], in test [5] and in [6] was “inactive” in each case. Besides, the Potency result in test [7] is “inactive”.

Regarding `COc1ccc2[nH]cc(CCN(C(C)C)C(C)C)c2c1`, the Potency entry in test [1], in test [2], in test [3], in test [4], in test [5] and in test [6] was “inactive” in each case. For the same compound, in test [7], the Potency entry is “inactive”.

As for `O=C1CN2CCOC2(c2ccccc2Cl)c2cc(Cl)ccc2N1` (centres undefined), the Potency result in test [1], in test [2], in test [4], in test [5], in [6] and in test [7] was “inactive” in each case.

`CN1C2CCC(C)(C)C1CC(OC(=O)C(O)(c1cccs1)c1cccs1)C2` (centres undefined): the Potency result in test [1], in test [2], in test [3], in test [4], in test [5] and in [6] was “inactive” throughout. In addition, the Potency entry in [7] is “inactive”.

For `O=C(O)Cc1ccccc1`, the Potency entry in [1], in [2], in test [3], in [4], in test [5] and in [6] was “inactive” throughout. The Potency entry in test [7], in [8], in test [9], in test [10], in test [11] and in test [12] was “inactive” each time. Besides, the Potency result in test [13] is “inactive”.

As to `CCN(CC)CCOC(=O)C(C)(c1ccccc1)c1ccccc1`, the Potency result in [1], in test [2], in [4], in test [5] and in [6] was “inactive” throughout.

For `Nc1ccc(N)cc1`, the Potency entry in test [1], in test [2], in test [3], in [4], in test [5] and in test [6] was “inactive” throughout. Further, in test [7], the Potency entry was “inactive”.

As to `O=C(CBr)Nc1ccc(Cl)cc1C(=O)c1ccccc1F`, the Potency entry in [1], in test [2], in test [3], in test [4], in test [5] and in test [6] was “inactive” each time. Besides, in test [7], the Potency result is “inactive”.

In the case of `O=C(O)CCCCCCNC1c2ccccc2CCc2ccccc21`, the Potency result in [1], in [2], in test [4], in test [5], in test [6] and in test [7] was “inactive” in each case.

`CNC(C)Cc1ccccc1OC` (centres undefined): the Potency entry in test [1], in test [2], in test [4], in test [5], in [6] and in [7] was “inactive” in each case.

As to `NC(=O)CN1CCCC1=O`, the Potency entry in test [1], in [2], in test [4], in test [5], in [6] and in [7] was “inactive” throughout.

On to `CCCN(CCC)CCc1c[nH]c2ccccc12`, for which the Potency entry in test [1], in [2], in test [4], in test [5] and in test [6] was “inactive” throughout.

Turning to `CCS(=O)(=O)C(C)(C)S(=O)(=O)CC`, the Potency result in [1], in test [2], in test [3], in test [4], in test [5] and in [6] was “inactive” throughout. Moreover, in test [7], the Potency entry was “inactive”.

As to `Nc1ccc(Cl)cc1C(=O)c1ccccc1F`, the Potency entry in [1], in test [2], in [3], in test [5], in test [6] and in test [7] was “inactive” in each case.

Take `OC(O)C(Cl)(Cl)Cl`: the Potency result in [1], in test [2], in test [3], in [4], in [5] and in test [6] was “inactive” in each case. For the same compound, the Potency entry in test [7] is “inactive”.

For the compound `ClCc1cccc(Cl)c1`, the Potency result in test [1], in test [2], in [3], in test [4], in [5] and in test [6] was “inactive” in each case. Besides, in [7], the Potency entry was “inactive”.

As to `CC1N=C(N)OC1c1ccccc1` (centres undefined), the Potency entry in test [1], in test [2], in test [3], in test [5], in [6] and in test [7] was “inactive” in each case.

Take `CC(C)C(Br)C(=O)NC(N)=O` (centres undefined): the Potency result in test [1], in [2], in [4], in test [5], in [6] and in test [7] was “inactive” in each case.

For `CCOC(=O)c1ncn2c1CN(C)C(=O)c1c(I)cccc1-2`, the Potency result in test [1], in [2], in [3], in test [4], in [5] and in test [6] was “inactive” in each case. For the same compound, in test [7], the Potency entry is “inactive”.

With `ClC1=C(Cl)C2(Cl)C(CBr)CC1(Cl)C2(Cl)Cl` (centres undefined), the Potency result in test [1], in test [2], in test [4], in test [5], in [6] and in test [7] was “inactive” in each case. The Potency entry in test [14], in test [16], in [8], in [9], in [10] and in test [17] was “inactive” throughout. Moreover, the Potency result in test [11], in test [13], in test [18] and in test [19] was “inactive” in each case. In addition, in test [15], the Potency is 10.4 µM (active).

In the case of `COP(=O)(OC)C(O)C(Cl)(Cl)Cl` (centres undefined), the Potency result in test [1], in test [2], in test [3], in [4], in test [5] and in test [6] was “inactive” in each case. In addition, the Potency result in test [7] is “inactive”.

For the compound `CC(C)=CCN1CC[C@@]2(C)c3cc(O)ccc3C[C@@H]1[C@@H]2C`, the Potency result in test [1], in test [2], in test [4], in test [5], in test [6] and in test [7] was “inactive” throughout.

Turning to `CN1CCC(N(Cc2ccccc2)c2ccccc2)CC1`, the Potency entry in test [1], in test [2], in [4], in [5], in [6] and in test [7] was “inactive” each time.

On to `c1ccc2c(c1)Sc1ccccc1N2CC1CN2CCC1CC2` (centres undefined), for which the Potency is 15.5 µM (active) in [1], 23.7 µM (active) in test [2], 21.1 µM (active) in test [4] and 23.7 µM (active) in [5].

`COc1cc(C[C@@H](C)N)c(OC)cc1Br`: the Potency result in test [1], in [2], in test [4], in [5], in test [6] and in [7] was “inactive” throughout.

In the case of `C[C@]12CC[C@H]3[C@@H](CCC4=CC(=O)CC[C@@]43C)[C@@H]1CC[C@@H]2C(=O)O`, the Potency result in test [1], in [2], in [4], in test [5], in test [6] and in test [7] was “inactive” throughout.

With `C[C@]12CC[C@H]3[C@@H](CCC4=CC(=O)CC[C@@H]43)[C@@H]1CC[C@@H]2O`, the Potency entry in [1], in test [2], in [3], in test [4], in test [5] and in test [6] was “inactive” in each case. Further, the Potency entry in test [7] is “inactive”.

Consider `ClCCCN1CCN(c2cccc(Cl)c2)CC1`, for which the Potency result in test [1], in test [2], in [4], in [5], in test [6] and in test [7] was “inactive” throughout.

Take `COc1ccc2c(C(=O)c3ccc(Cl)cc3)c(C)n(CC(=O)O)c2c1`: the Potency entry in test [1], in test [2], in [3], in test [5], in [6] and in test [14] was “inactive” each time. For the same compound, the Potency entry in test [16], in test [8], in [9], in test [10], in test [17] and in [11] was “inactive” throughout. The Potency entry in test [12], in [13] and in test [18] was “inactive” each time. Moreover, the Potency in [15] is 10.4 µM (active).
